# Experimental data reported in PubChem BioAssay.
# System: Sam68 (KHDRBS1)
# Assay: Sam68 small-molecule binders, primary screen, biochemical, small-molecule microarray, 635 nm fluorescence (AID 1125);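 note: score merges 667 nm channel intensity with signal to noise over triplicate slides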
# Details: small-molecule microarray binding, higher = more signal
row,SMILES,composite z-score
1,C=C(COC)/C(=C/C[C@@H](OC(C)=O)c1ccccc1OCCO)c1cc(C(=O)OC)ccc1OC,0.844
2,C=CCN1C(=O)[C@]2(O[C@H](CCO)[C@@H]([Si](C)(C)c3ccc(OC)cc3)[C@@H]2C)c2ccccc21,-0.241
3,COc1ccc(CCNC(=O)[C@@H]2c3ccccc3C(=O)N(CC34CC5CC(CC(C5)C3)C4)[C@H]2c2ccc(CO)cc2)cc1,1.22
4,C=CCC(OC(C)=O)[C@@H]1[C@@H](N(Cc2cccc3ccccc23)C(=O)c2ccc(C)cc2)c2cc(OCCCO)ccc2N1C(=O)c1ccc2ccccc2n1 (some centres undefined),0.478
5,COCCCNC(=O)[C@@H]1c2ccccc2C(=O)N(Cc2cc(C(F)(F)F)cc(C(F)(F)F)c2)[C@H]1c1ccc(CO)cc1,0.299
6,CCOC(=O)C[C@H]1[C@H](OC(=O)c2ccc(C(=O)c3ccccc3)cc2)[C@@H](NC(=O)c2ccc3ccccc3c2)c2cc(OCCCO)ccc2N1C(=O)c1ccc2ccccc2n1,1.09
7,C=CCN1C(=O)[C@]2(O[C@H](CCn3cc([C@H](O)c4ccccc4)nn3)[C@@H]([Si](C)(C)c3ccc(OC)cc3)[C@@H]2C)c2cc(N3C(=O)c4cccc5cccc3c45)ccc21,0.598
8,CN(C)CCCC[C@@H]1NC(=O)[C@H]2C[C@@H](C(=O)O)[C@@H](c3cccc(OCCO)c3)N2C1=O,0.524
9,C=CCC(OC(C)=O)[C@@H]1[C@@H](N(Cc2ccc(-c3cccc(C(F)(F)F)c3)o2)C(=O)c2cccc3ccccc23)c2cc(OCCCO)ccc2N1C(=O)c1ccc2ccccc2c1 (some centres undefined),-0.351
10,C=C(COC)/C(=C/C[C@H](OC(=O)c1ccncc1)c1ccc(OCCO)cc1)c1cc(C(=O)OC)ccc1OC,1.26
11,COCCOC(=O)N1C(=O)[C@@]2(c3cc(C#CCC(C(=O)OC)C(=O)OC)ccc31)[C@H](C(=O)N1CCc3cc(OC)c(OC)cc3C1)[C@H]1C(=O)O[C@H](c3ccccc3)[C@H](c3ccccc3)N1[C@@H]2c1ccc(O)cc1,1.17
12,Cc1ccc(S[C@]2(C(=O)NC3CC3)CC(=O)N(Cc3cc(C(F)(F)F)cc(C(F)(F)F)c3)[C@@H]2c2ccc(CO)cc2I)cc1,0.964
13,COc1ccc([Si](C)(C)[C@H]2[C@H](CCn3cc([C@H](O)c4ccccc4)nn3)O[C@@]3(C(=O)N(C)c4c(Br)cc(C)cc43)[C@@H]2C)cc1,0.0516
14,CCCCC(O)C1C=CC2C(=O)NC(=O)C2N1Nc1ccc(Cl)cc1Cl (centres undefined),0.0434
15,C=CCC(OC(C)=O)[C@@H]1[C@@H](N(Cc2ccc(-c3ccccc3)cc2)C(=O)c2ccc(-c3ccccc3)cc2)c2cc(OCCCO)ccc2N1C(=O)c1ccc2ccccc2n1 (some centres undefined),0.504
16,COc1ccc([Si](C)(C)[C@H]2[C@H](CCO)O[C@@]3(C(=O)N(Cc4ccccc4)c4ccc(N(C=O)c5ccccc5)cc43)[C@@H]2C)cc1,0.936
17,CN(C)CCCC[C@@H]1NC(=O)[C@H]2C[C@@H](C(=O)NCc3ccc(F)cc3)[C@@H](c3ccc(O)cc3)N2C1=O,1.16
18,COC(=O)[C@@]1(Cc2ccc(F)cc2)[C@H]2c3cc(C(=O)N(C)C)n(CCO)c3C[C@H]2CN1C(=O)c1ccccc1,-0.206
19,C=C(/C(=C/C[C@@H](OC(C)=O)c1ccccc1OCCO)c1cc(C(=O)OC)ccc1OC)C(C)C,0.373
20,CCCCN1CC=CC23O[C@@H]4/C=C\CCC(C)OC(=O)C4[C@H]2C(=O)N(C(C)CO)[C@@H]3C1=O (some centres undefined),-0.879
21,NCCCC[C@@H]1NC(=O)[C@H]2C[C@@H](C(=O)NCc3ccc(F)cc3)[C@@H](c3cccc(OCCO)c3)N2C1=O,1.3
22,COc1cccc(C[C@H]2C[C@@H](CO[Si](C(C)C)(C(C)C)C(C)C)N3C(=O)[C@@]4(C(C)=O)O[C@@]23[C@@H]2C(=O)N(C)C(=O)[C@@H]24)c1,0.984
23,CC#CCO[Si](C#CCCCCCC)(C(C)C)C(C)C,0.204
24,O=C1NC(=O)C2C1C=CC(C(O)c1ccc(F)cc1)N2Nc1ccccn1 (centres undefined),-0.288
